This excerpt belongs to a sample that is enriched for hits.
AmpC detergent: AmpC beta-lactamase inhibition with detergent present. P00811. AmpC hydrolysis of nitrocefin, absorbance 480 nm, 0.01% Triton. Potency, µM (titrated, usually from 114 µM), for inactives: top-dose activity change, negative = inhibition, hits mostly inhibitors. actives 0.041% (n = 370,000);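 note: potency is the fitted concentration of half-maximal effect; 0% = no-compound wells and -100% = no-enzyme wells; nearly all actives have a fitted effect of over 25% in size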
Target sequence (P00811 whole entry, looked up): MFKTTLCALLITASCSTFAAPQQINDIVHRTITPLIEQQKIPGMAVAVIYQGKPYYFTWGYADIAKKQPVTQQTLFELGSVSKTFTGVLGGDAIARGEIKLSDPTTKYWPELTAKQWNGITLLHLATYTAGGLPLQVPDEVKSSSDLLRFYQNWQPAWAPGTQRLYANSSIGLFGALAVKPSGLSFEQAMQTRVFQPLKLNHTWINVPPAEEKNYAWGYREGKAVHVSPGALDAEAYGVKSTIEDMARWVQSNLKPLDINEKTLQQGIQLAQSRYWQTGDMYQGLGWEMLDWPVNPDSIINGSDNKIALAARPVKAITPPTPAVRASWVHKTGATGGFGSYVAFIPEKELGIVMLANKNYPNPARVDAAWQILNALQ
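20 mM phosphate pH 7.0 + 0.01% (detergent screen) or 0.0001% Triton X-100; 5.3 nM AmpC reagent; cpd preinc 15 min RT; nitrocefin (800 uM stock) to start; A480 q20 s × 4 min; Activity was normalised to no-enzyme and no-compound control wells.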
CHX counter: counter-screen hit for Shiga toxin inhibitors, cycloheximide; max response, %; actives 12% (n = 300,000); cell reporter, cycloheximide protein synthesis inhibition counterscreen; in the data active = max response mostly above about 13%, no sharp cut-off; inactive = mostly below about 14%; note: read at 38.3 µM for the half of the compounds with a filed dose; 0% is about no effect
Shiga toxin inh: Shiga toxin inhibition; inhibition, % at 38.7 µM; Vero cells, Shiga toxin protein synthesis inhibition reporter; AID 2315; actives 9.2% (n = 290,000); in the data active = inhibition mostly above about 28%, no sharp cut-off; inactive = mostly below about 43%; note: 0% is about no effect
NS1 inh: influenza NS1 inhibition; Potency, µM (titrated, usually from 46.1 µM), for the others: at the highest dose activity, positive = more growth; actives 0.4% (n = 270,000); calls by dose curve; note: potency is the fitted concentration of half-maximal effect; actives are rising curves; nearly all actives have a fitted effect of over 50% in size
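Growth recovery, yeast-based: influenza A NS1 expressed in S. cerevisiae causes slow growth, and suppressors are detected by OD600. The parent strain without NS1 is used as positive control.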
AmpC inh no detg: blocks E. coli AmpC beta-lactamase in detergent-free assay | Potency, µM (highest dose often 57.1 µM), without a hit: at the top dose activity change, negative = inhibition, actives largely listed as inhibitors | AmpC nitrocefin hydrolysis, absorbance 480 nm, 0.0001% Triton | actives 0.52% (n = 330,000) | AID 485341;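 note: potency is the fitted concentration of half-maximal effect; plate controls were no compound for no effect and no enzyme for full effect; nearly all actives have a fitted effect of over 20% in size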
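20 mM phosphate pH 7.0 + 0.01% (detergent screen) or 0.0001% Triton X-100; 5.3 nM AmpC reagent; cpd preinc 15 min RT; nitrocefin (800 uM stock) to start; A480 q20 s × 4 min; Activity was normalised to no-enzyme and no-compound control wells.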
An asterisk follows results filed as active; u = inconclusive; x = not tested or not shown. Unless noted, calls come from the whole dose curve; as a rule, active = well fitted curve in the direction sought with a large enough effect; inconclusive = small, poorly fitted or top-dose-only effect, or another doubt; inactive = no such curve, though single readings can be large; an effect the other way counts as inactive or inconclusive.

SMILES	AmpC detergent	CHX counter	Shiga toxin inh	NS1 inh	AmpC inh no detg
CCc1nc(Nc2ccc(F)cc2)c2oc3ccccc3c2n1	1%	36*	45	-54%	-32%
O=C(Nc1ccc(F)cc1)c1ccc2snnc2c1	-2%	29*	52*	-19%	-25%
CN(CCCNC(=O)Cn1ncc2c([nH]c3ccccc32)c1=O)Cc1ccccc1	-6%	x	x	x	x
COc1cc(C(=O)Oc2ccc3c(c2)OCC3=O)cc(OC)c1OC	3%	-2	-12	3%	-10%
CN(C)CCN1C(=O)C(=O)/C(=C(/O)c2ccc3c(c2)OCCO3)C1c1ccccn1 (stereo not drawn)	-4%	42*	102*	4%	0%
Cn1c(NC(=O)/C=C/c2ccc(Cl)c(Cl)c2)cc(=O)n(C)c1=O	-1%	10	2	7%	-6%
CC1=C(C)CC(C(=O)NCC(=O)c2ccccc2)C(C(=O)O)C1 (stereo not drawn)	5%	40*	70*	2%	-13%
O=C(O)c1cccc(NC2=C(Cl)C(=O)c3ccccc3C2=O)c1	-14%	13	25	x	-17%
O=[N+]([O-])c1ccc2cn(-c3ccccc3)nc2c1	1%	54*	52*	1%	-5%
Cc1ccc(C(=O)CCc2ccc(N)cc2)cc1	-6%	31*	96*	1%	-18%
COc1cc(CN2CCN(C(C)C)C(CCO)C2)ccc1OCc1ccccc1 (stereo not drawn)	5%	30*	70*	2%	39%
CC(C)On1c(SCC(=O)N(C)C)nc2ccccc2c1=O	-1%	-1	-4	0%	4%
COc1ccc(OC)c(NC(=O)c2cc(-c3ccc(C)cc3O)n[nH]2)c1	3%	10	1	u	-16%
CC1=C(C)CC(C(=O)NNC(=O)c2ccccc2)C(C(=O)O)C1 (stereo not drawn)	-14%	24*	79*	-4%	-12%
COc1ccc2nc(NC(=O)c3ccc(S(=O)(=O)N4CCCC(C)C4)cc3)sc2c1 (stereo not drawn)	9%	x	x	x	x
Cc1ccc(N=Nc2ccc(O)c3ncccc23)cc1	-2%	-6	-9	-14%	-9%
O=C(Nc1nncs1)C1COc2ccccc2O1 (stereo not drawn)	-15%	14*	50*	5%	-26%
Cc1occc1C(=O)NNC(=S)NCc1ccccc1	u	-1	-9	11%	-14%
CC(C)c1ccc(/C=C2\SC(=O)N(CC(=O)NC3C=CS(=O)(=O)C3)C2=O)cc1 (stereo not drawn)	-3%	12*	27	18%	11%
CC(=O)Oc1ccc2oc(/C=C/N(C)C)c([N+](=O)[O-])c2c1	u	30	24	4%	-17%
Cc1ccc(C(=O)N2CCNC(=O)C2CC(=O)Nc2ccccc2)cc1 (stereo not drawn)	-3%	-2	-7	3%	4%
CSc1nnc(-c2ccccc2Cl)n1N	u	9	-16	4%	-11%
CCOC(=O)N1CCN(CC(=O)NC(=O)Nc2ccc3c(c2)OCCO3)CC1	0%	x	x	x	12%
CCC(=O)Nc1ccccc1	-7%	-3	-3	-2%	-16%
CCSc1cc(C)nc2c(-c3ccccc3)cnn12	5%	52*	69*	-8%	-8%
SMILES	AmpC detergent	CHX counter	Shiga toxin inh	NS1 inh	AmpC inh no detg
O=C(COC(=O)C1C2CC3OC(=O)C1C3C2)Nc1cccc(Cl)c1 (stereo not drawn)	-2%	4	3	18%	-6%
CCCOc1ccc(N2C(=O)CC(N(O)c3ccccc3)C2=O)cc1 (stereo not drawn)	u	20	113*	14%	-22%
Cc1cc(C)nc(N2Cc3ccccc3C2=N)n1	5%	19	35	-5%	-28%
Oc1ccc(/C=N/N(Cc2ccccc2)c2ccccc2)c(O)c1O	-3%	10	7	x	18µM*
Cc1ccc2nc(NC(=O)COC(=O)c3ccc(Br)o3)sc2c1	-7%	23*	133*	-1%	-21%
Cc1ccccc1NC(=S)NNC(=O)c1csc2c1CCC(C)C2 (stereo not drawn)	3%	35*	78*	-14%	-47%
Cc1nc2cc3sc(C)nc3cc2s1	-1%	33*	73*	x	-12%
COc1ccc(-c2cc(C(=O)Oc3ccc([N+](=O)[O-])cc3)c3ccccc3n2)cc1	2%	10	3	6%	u
O=C(NCCc1c[nH]c2ccccc12)c1cc(Cl)c2c(c1)OCO2	-5%	48*	96*	-47%	-53%
Cc1ccc2c(c1)-c1nc3ccccc3cc1C2=NC1CCCCC1	-1%	55*	85*	4%	-16%
COc1cc2c(cc1NC(=O)CSc1nccn1C)oc1ccccc12	-11%	43*	68*	-24%	46%
CC1CCCCN1C(=O)CSc1ccc(-c2ccc(F)cc2)nn1 (stereo not drawn)	-3%	19*	41	-12%	-8%
CC(C)CC(=O)Nc1ccc(N2CCOCC2)cc1	u	16	89*	16%	-13%
C=CCSc1nnc(-c2ccc(Cl)cc2Cl)o1	-2%	43*	92*	-12%	-10%
Cc1ccc(OC(=O)c2cc(-c3ccccc3)nc3ccc(C)cc23)cc1	0%	x	x	x	x
O=C(CC1(O)C(=O)N(CCc2ccccc2)c2ccc(Br)cc21)c1ccccc1O (stereo not drawn)	-3%	x	x	x	x
CC(=O)c1ccc(OCc2cc(C(=O)NCC3CCCCO3)no2)cc1 (stereo not drawn)	-4%	25*	46*	7%	-3%
O=C(Nc1ccccc1F)c1ccc2ncsc2c1	-8%	61*	149*	-4%	-37%
Nc1ccc(NC(=O)c2ccc(C(=O)Nc3ccc(N)cc3)cc2)cc1	-11%	-4	-5	7%	-30%
COc1ccc(S(=O)(=O)N2CCOCC2)cc1NC(=O)COc1ccc(C)cc1	x	x	x	x	77%
Cc1ccc(NC(=S)N(CCCN(C)C)Cc2cc3cc4c(cc3[nH]c2=O)OCO4)c(C)c1	6%	-1	-23	-1%	41%
Cc1nc2cc(NC(=O)N3CCCC3)ccc2n1C	7%	3	11	-1%	-13%
O=C(CSc1nc2ccccc2o1)N/N=C/c1ccccc1	2%	25*	61*	3%	-7%
O=C(N/N=C/c1cccc(Cl)c1)c1c(O)c2c([nH]c1=O)CCCC2	-8%	18*	47	6%	-16%
CCCN1CCN(CCCNC(=O)c2ccc3c(c2)sc2nc(-c4ccc(OC)cc4)cn23)CC1	5%	x	x	x	x
SMILES	AmpC detergent	CHX counter	Shiga toxin inh	NS1 inh	AmpC inh no detg
CCN(CCn1cccn1)C(=O)c1ccc2nc(Cc3ccc(OC)cc3)oc2c1	-1%	23*	56	-2%	3%
Cc1oc2ncnc(N3CCOCC3)c2c1C(=O)N(Cc1ccccc1)C(C)C	-1%	x	x	x	x
CCN1C(=O)CSC1=Nc1ccc(OC)cc1	u	-3	x	-18%	-8%
Clc1nssc1=Nc1ccccc1	-10%	12	-3	x	-25%
CC(=O)c1cccc(NC(=O)N2CCCC2C(=O)Nc2ccc3c(c2)OCCO3)c1 (stereo not drawn)	-4%	14*	87*	-1%	70%
O=C(/C=C\c1ccccc1)Oc1cccc2cccnc12	-8%	21*	26	x	-11%
CCCCNC(=O)c1ccc(CS(=O)(=O)Cc2ccccc2F)o1	5%	-1	11	x	-33%
CCC(=O)N1N=C(c2ccc(Cl)cc2)CC1c1ccco1 (stereo not drawn)	7%	2	12	-2%	76%
